Consider four molecules from PubChem BioAssay (EPA / NIEHS).

By AC50 is commonly meant the midpoint of the concentration-response curve, whichever way the signal moves.

The source made the active and inactive calls. Rule for the calls: active = hit-call score of the fitted dose curve at least 0.9, where 1 is the maximum; inactive = score below 0.9.

The nature of assay [1]: ATG_CMV_CIS: Attagene CIS-FACTORIAL HepG2 Assay for human CMV (Internal Marker) (AID 2282928).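 Note: endpoint acts as a background internal control marker rather than a target.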 As to conditions: HepG2 CMV promoter reporter, transcription factor profiling; actives raise or lower the signal. In short, it runs like this:
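Endogenous transcription factor activity read in HepG2 via transfected cis-promoter reporter units. After 24 h dosing, reporter mRNA measured by RT-PCR/capillary electrophoresis; gain or loss of signal fit relative to DMSO.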

Assay [2] in a line: ATG_DR4_LXR_CIS: Attagene CIS-FACTORIAL HepG2 Assay for human Liver X Receptor (LXR), DR4 submotif (AID 2282929). Conditions: HepG2 Attagene DR4 cis-reporter, mRNA transcription; actives raise or lower the signal. An outline of the steps: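 Total RNA from 24 h-treated, MRTU-transfected HepG2 cells underwent reverse transcription, PCR, fluorescent primer extension and restriction digestion before capillary electrophoresis. Both increases and decreases in reporter signal were fitted against DMSO.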

Assay [3] in a line: ATG_AP_2_CIS: Attagene CIS-FACTORIAL HepG2 Assay for human Activator Protein 2 (AP-2) (AID 2282932). As to conditions: HepG2 AP-2 cis-reporter, Attagene transcription factor profiling; actives raise or lower the signal. In short, it runs like this: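 HepG2 cells transiently transfected with cis-element reporter units and exposed for 24 h. Reporter mRNA measured by RT-PCR, FAM labelling, HpaI digestion and capillary electrophoresis. Changes in either direction fitted relative to DMSO.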

Assay [4] has as its target Transcription factor E2F1 (Homo sapiens) (UniProt Q01094). Briefly: ATG_E2F_CIS: Attagene CIS-FACTORIAL HepG2 Assay for human E2F Transcription Factor 1 (AID 2282935). Conditions: HepG2 Attagene cis-reporter, E2F reporter RNA transcripts; actives raise or lower the signal. In short, it runs like this: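 Endogenous E2F1 activity read through cis-promoter reporter units transfected into HepG2. After 24 h compound treatment, reporter mRNA measured by RT-PCR, HpaI digestion and capillary electrophoresis. Bidirectional fit versus DMSO.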

The nature of assay [5]: ATG_M_61_CIS: Attagene CIS-FACTORIAL HepG2 Assay for M61 Transcription Factor (Internal Marker) (AID 2282937). Conditions: HepG2 Attagene CIS-FACTORIAL M61 internal marker reporter; actives raise or lower the signal. In short, it runs like this:
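Transfect HepG2 with MRTUs; dose 24 h; isolate RNA; reverse-transcribe with DNase I treatment; PCR-amplify, FAM-label and cut with HpaI for 2 h at 37 C; resolve by CE. Bidirectional fitting against DMSO.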

A short description of assay [6]: ATG_EGR_CIS: Attagene CIS-FACTORIAL HepG2 Assay for human Early Growth Response 1 (EGR1) (AID 2282938). Conditions: HepG2 Attagene CIS-FACTORIAL EGR reporter mRNA; actives raise or lower the signal. In short, it runs like this:
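After a 24 h treatment of transiently transfected HepG2 cells, total RNA was reverse-transcribed and reporter sequences PCR-amplified, labelled and run on capillary electrophoresis. Reporters sit under cis-regulatory promoters sensing endogenous factors.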

Assay [7] can be described thus: ATG_Ets_CIS: Attagene CIS-FACTORIAL HepG2 Assay for human Erythroblast Transformation Specific (ETS) (AID 2282941). As to conditions: HepG2 ETS cis-reporter transcription, actives raise or lower the signal. In short, it runs like this:
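Steps: transfect HepG2 with multiple reporter units; treat compound 24 h; isolate RNA, DNase-treat, reverse-transcribe; PCR-amplify, label with 6-FAM, digest with HpaI; separate by capillary electrophoresis. Activity fitted both directions versus DMSO.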

Assay [8] has as its target Hepatocyte nuclear factor 3-beta (Homo sapiens) (UniProt Q9Y261). In words: ATG_FoxA2_CIS: Attagene CIS-FACTORIAL HepG2 Assay for human Forkhead box A2 (FOXA2) (AID 2282942). As to conditions: HepG2 cis-reporter transcription factor activity, 24 h; actives raise or lower the signal. In short, it runs like this: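 24 h dosing of HepG2 bearing cis-reporter constructs; mRNA readout by RT-PCR/CE fluorescence; bidirectional fit, DMSO baseline.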

Assay [9] in a line: ATG_FoxO_CIS: Attagene CIS-FACTORIAL HepG2 Assay for human Forkhead box O (FoxO) (AID 2282943). As to conditions: HepG2 Attagene cis-reporter, FoxO element, mRNA; actives raise or lower the signal. An outline of the steps:
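Read-out: fluorescence of 6-FAM-labelled reporter cDNA fragments resolved by capillary electrophoresis. Transiently transfected HepG2 cells were dosed for 24 h; activity fitted in both directions relative to DMSO controls.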

A short description of assay [10]: ATG_GATA_CIS: Attagene CIS-FACTORIAL HepG2 Assay for human GATA Binding Protein (AID 2282944). Conditions: HepG2 GATA cis-element reporter, Attagene multiplex mRNA; actives raise or lower the signal. In short, it runs like this: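 DMSO serves as negative control and baseline for bidirectional fitting of reporter mRNA changes. HepG2 cells bearing transiently transfected cis-promoter reporters were exposed 24 h; transcripts detected via RT-PCR and capillary electrophoresis.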

Assay [11] in a line: ATG_ISRE_CIS: Attagene CIS-FACTORIAL HepG2 Assay for human Interferon Regulatory Factor 1 (IRF1) binding to an Interferon-Stimulated Response Element (ISRE) (AID 2282948). As to conditions: HepG2 ISRE cis-reporter (Attagene), mRNA transcription readout; actives raise or lower the signal. An outline of the steps:
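Transfected HepG2 (multiple reporter transcription units, cis elements) dosed 24 h. RNA → oligo(dT) RT → PCR → 6-FAM primer extension → HpaI → CE. DMSO = negative control/baseline.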

Assay [12] can be described thus: ATG_M_32_CIS: Attagene CIS-FACTORIAL HepG2 Assay for M32 Transcription Factor (Internal Marker) (AID 2282949).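 Note: background control marker of the multiplexed CIS panel rather than a real target.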 As to conditions: HepG2 Attagene cis-factorial M32 reporter, mRNA; actives raise or lower the signal. In short, it runs like this:
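Fluorescent capillary electrophoresis peaks of HpaI-digested, FAM-labelled RT-PCR reporter products give the signal. Source: transiently transfected human liver HepG2 cells, 24 h after chemical dosing; bidirectional fitting against DMSO.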

The nature of assay [13]: ATG_MRE_CIS: Attagene CIS-FACTORIAL HepG2 Assay for human Metal Responsive Element (MRE) (AID 2282954). As to conditions: HepG2 MRE cis-reporter transcription, Attagene multiplex; actives raise or lower the signal. In short, it runs like this:
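HepG2 cells transiently transfected with cis-element-driven reporter units; mRNA measured 24 h after dosing. Reporter transcripts quantified by RT-PCR, FAM labelling, HpaI digestion and capillary electrophoresis; bidirectional fit versus DMSO.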

Assay [14] addresses Paired box protein Pax-6 (Homo sapiens) (UniProt P26367). Briefly: ATG_Pax6_CIS: Attagene CIS-FACTORIAL HepG2 Assay for human Paired Box 6 (PAX6) (AID 2282956). As to conditions: HepG2 CIS-FACTORIAL PAX6 reporter transcription, RNA readout; actives raise or lower the signal. An outline of the steps: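 Transient MRTU transfection of HepG2 → compound exposure 24 h → TriZol RNA, oligo(dT) RT → PCR, 6-FAM primer extension, HpaI cut → capillary electrophoresis; activity fitted both directions against DMSO.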

A short description of assay [15]: ATG_PXRE_CIS: Attagene CIS-FACTORIAL HepG2 Assay for human Pregnane X Receptor Element (PXRE) (AID 2282957). Conditions: HepG2 Attagene CIS-FACTORIAL PXRE reporter, mRNA; actives raise or lower the signal. An outline of the steps: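 Transiently transfected HepG2 cells were dosed and incubated for 24 h. RNA was then isolated, DNase-treated, reverse-transcribed and reporter sequences amplified. Labeled, HpaI-digested fragments were quantified by capillary electrophoresis against DMSO.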

A short description of assay [16]: ATG_Sox_CIS: Attagene CIS-FACTORIAL HepG2 Assay for human SRY-box transcription factor (SOX) (AID 2282960). As to conditions: HepG2 Attagene cis-factorial SOX reporter, mRNA; actives raise or lower the signal. In short, it runs like this: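 HepG2, cis reporter units, 24 h exposure. Reporter mRNA: RT-PCR → FAM labelling → HpaI → CE fluorescence. Bidirectional fit vs DMSO.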

Assay [17] is described as follows: ATG_SREBP_CIS: Attagene CIS-FACTORIAL HepG2 Assay for human Sterol Regulatory Element Binding (SREBP) (AID 2282962). Conditions: HepG2 Attagene cis-factorial SREBP reporter, mRNA; actives raise or lower the signal. In short, it runs like this:
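Transfected HepG2 (cis-regulated reporter library, endogenous TFs) → compound 24 h → total RNA → oligo(dT) RT → reporter-specific PCR → FAM primer extension, HpaI cut → CE fluorescence. Fit bidirectional vs DMSO.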

A short description of assay [18]: ATG_TCF_b_cat_CIS: Attagene CIS-FACTORIAL HepG2 Assay for human T-Cell-Factor with beta-catenin (TCF/b-cat) (AID 2282965). Conditions: HepG2 TCF/beta-catenin cis-reporter transcription, actives raise or lower the signal. In short, it runs like this:
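HepG2, transient MRTU transfection, cis-element-driven reporters (endogenous TFs). 24 h compound exposure. Readout: reporter mRNA by RT-PCR + 6-FAM primer extension, HpaI digest, capillary electrophoresis. Gain/loss fit vs DMSO baseline.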

Assay [19] can be described thus: ATG_TAL_CIS: Attagene CIS-FACTORIAL HepG2 Assay for human TAL Basal Promoter (AID 2282966).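 Note: background control endpoint measuring basal TAL promoter reporter mRNA not a specific factor.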 Conditions: HepG2 Attagene cis-factorial TAL promoter reporter; actives raise or lower the signal. An outline of the steps: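 Readout: reporter mRNA, fluorescence by CE. System: HepG2, transient multi-reporter transfection, endogenous TF activity. Exposure: 24 h. Analysis: bidirectional, DMSO-normalized; background control.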

Assay [20] can be described thus: ATG_TGFb_CIS: Attagene CIS-FACTORIAL HepG2 Assay for human Transforming Growth Factor (TGF) (AID 2282967). Conditions: HepG2 Attagene CIS TGFb reporter, mRNA transcription; actives raise or lower the signal. An outline of the steps: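 Transcript-level reporter readout: HepG2 transfectants, 24 h exposure, RNA to cDNA, reporter-specific PCR, fluorescent primer extension, capillary sizing against ROX standards. Gain- or loss-of-signal relative to DMSO.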

Chain of Hepatocyte nuclear factor 3-beta (Homo sapiens) (Q9Y261 whole entry, looked up): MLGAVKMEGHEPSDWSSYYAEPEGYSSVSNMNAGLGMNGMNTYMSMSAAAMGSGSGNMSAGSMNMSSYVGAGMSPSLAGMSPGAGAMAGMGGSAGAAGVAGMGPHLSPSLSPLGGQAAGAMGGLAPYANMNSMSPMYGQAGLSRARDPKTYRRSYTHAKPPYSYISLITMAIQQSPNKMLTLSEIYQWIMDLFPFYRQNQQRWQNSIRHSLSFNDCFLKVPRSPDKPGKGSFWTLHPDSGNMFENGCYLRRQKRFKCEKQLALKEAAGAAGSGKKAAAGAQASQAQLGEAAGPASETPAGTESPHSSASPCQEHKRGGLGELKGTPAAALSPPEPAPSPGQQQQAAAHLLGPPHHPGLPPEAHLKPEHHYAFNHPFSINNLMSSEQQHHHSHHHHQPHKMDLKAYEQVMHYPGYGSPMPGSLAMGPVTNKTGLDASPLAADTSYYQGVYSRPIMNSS
Chain of Transcription factor E2F1 (Homo sapiens) (Q01094 whole entry, looked up): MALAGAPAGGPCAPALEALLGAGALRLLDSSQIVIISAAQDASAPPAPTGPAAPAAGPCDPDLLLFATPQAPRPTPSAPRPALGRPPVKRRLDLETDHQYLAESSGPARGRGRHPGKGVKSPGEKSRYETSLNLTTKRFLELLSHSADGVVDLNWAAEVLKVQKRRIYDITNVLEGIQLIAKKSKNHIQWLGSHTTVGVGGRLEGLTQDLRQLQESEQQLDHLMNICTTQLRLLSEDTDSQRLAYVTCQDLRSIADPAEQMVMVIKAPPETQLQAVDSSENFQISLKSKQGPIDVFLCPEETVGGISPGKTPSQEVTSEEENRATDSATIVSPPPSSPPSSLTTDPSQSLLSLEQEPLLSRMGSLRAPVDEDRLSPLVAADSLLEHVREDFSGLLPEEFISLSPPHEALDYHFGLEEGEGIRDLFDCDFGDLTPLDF
Chain of Paired box protein Pax-6 (Homo sapiens) (P26367 whole entry, looked up): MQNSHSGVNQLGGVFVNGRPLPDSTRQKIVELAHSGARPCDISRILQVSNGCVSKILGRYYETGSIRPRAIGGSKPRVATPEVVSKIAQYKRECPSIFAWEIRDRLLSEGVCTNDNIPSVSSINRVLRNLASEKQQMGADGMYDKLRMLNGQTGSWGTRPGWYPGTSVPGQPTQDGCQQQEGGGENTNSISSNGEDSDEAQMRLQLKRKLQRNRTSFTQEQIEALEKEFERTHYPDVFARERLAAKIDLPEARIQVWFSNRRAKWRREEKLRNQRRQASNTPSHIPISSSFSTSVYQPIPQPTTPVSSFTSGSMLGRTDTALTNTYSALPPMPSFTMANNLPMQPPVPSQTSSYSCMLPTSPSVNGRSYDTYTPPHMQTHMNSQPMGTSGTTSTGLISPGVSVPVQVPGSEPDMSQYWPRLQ

Take `CC(=O)c1cc2c(cc1C)C(C)(C)C(C)CC2(C)C` (stereo not given): the AC50 in assay [1] is 28.1 µM (active); in [2], 26.1 µM (active); in assay [3], 158 µM (active); in assay [13], 43.8 µM (active); in [14] it was 100 µM (active); in [15] it was 2.25 µM (active). In addition, the values for the AC50 in [17] and in assay [18] were 46.1 µM (active) and 168 µM (active), respectively. In addition, the outcome in [4], in assay [5], in assay [6], in assay [7], in assay [8] and in assay [9] was inactive. Also, the call in assay [10], in [11], in assay [12], in assay [16], in [19] and in assay [20] was inactive.
For the molecule `C=COCCCl`, the molecule was classed as inactive in [1], in [2], in assay [3], in assay [4], in assay [5] and in [6]. Further, the result in assay [7], in [8], in assay [9], in [10], in [11] and in assay [12] was inactive. Moreover, the call in [13], in assay [14], in [15], in assay [16], in assay [17] and in [18] was inactive. In addition, the call in assay [19] and in assay [20] was inactive.
In the case of `CN(C)N`, the result in [1], in [2], in assay [3], in assay [4], in assay [5] and in assay [6] was inactive. Besides, the molecule was called inactive in assay [7], in assay [8], in assay [9], in [10], in assay [11] and in [12]. Further, the outcome in assay [13], in assay [14], in assay [15], in [16], in [17] and in assay [18] was inactive. Also, the result in assay [19] and in assay [20] was inactive.
As to `C[C@]12CC[C@H](O)C[C@H]1CC[C@@H]1[C@@H]2C[C@@H](O)[C@]2(C)[C@@H](C3=CC(=O)OC3)CC[C@]12O`, the AC50 was 0.72 µM (active) in [1]; 0.865 µM (active) in assay [3]; 2.68 µM (active) in [6]; 8.76 µM (active) in assay [7]; 8.56 µM (active) in assay [9]; 7.98 µM (active) in assay [10]. Besides, the half-maximal activity concentration (AC50) in assay [11] was 13.8 µM (active); in [13] it was 2.73 µM (active); in assay [14], 0.513 µM (active); in [15], 1.87 µM (active); in assay [17], 1.74 µM (active); in assay [19], 60.9 µM (active). In addition, the molecule was classed as inactive in assay [2], in assay [4], in [5], in [8], in assay [12] and in assay [16]. The molecule was classed as inactive in assay [18] and in assay [20].
